These results are taken from PubChem BioAssay (Tox21).

Inconclusive results are not listed. Activity calls are given as the source filed them. Calls come from the whole dose curve.
% is set by controls: 0 for no effect and ±100 for the full control effect.

For this test, the target named is Vitamin D3 receptor (Homo sapiens) (UniProt P11473). In words: qHTS assay to identify small molecule agonists of the vitamin D receptor (VDR) signaling pathway (AID 743222). The conditions noted are these: HEK293T VDR-UAS-bla, beta-lactamase FRET ratio, 16 h; series mostly up to 63.5 µM. The text has this: National Center for Advancing Translational Sciences [NCATS]
Vitamin D3 receptor (Homo sapiens), sequence (P11473 whole entry, looked up): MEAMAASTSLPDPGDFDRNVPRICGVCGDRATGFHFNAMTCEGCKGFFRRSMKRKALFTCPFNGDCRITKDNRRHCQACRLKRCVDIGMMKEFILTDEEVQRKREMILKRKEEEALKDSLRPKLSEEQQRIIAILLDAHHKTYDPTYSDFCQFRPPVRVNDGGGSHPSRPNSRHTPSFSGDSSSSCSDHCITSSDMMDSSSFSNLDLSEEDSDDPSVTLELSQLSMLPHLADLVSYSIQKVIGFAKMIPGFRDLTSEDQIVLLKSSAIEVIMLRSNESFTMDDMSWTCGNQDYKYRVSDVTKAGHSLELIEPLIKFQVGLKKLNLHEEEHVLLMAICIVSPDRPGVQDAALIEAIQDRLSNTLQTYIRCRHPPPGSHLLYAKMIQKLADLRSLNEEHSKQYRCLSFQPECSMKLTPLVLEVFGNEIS
NIH Chemical Genomics Center [NCGC]
U.S. Environmental Protection Agency [EPA]
National Institutes of Environmental Health Sciences [NIEHS]
National Toxicology Program [NTP]
U.S. Food and Drug Administration [FDA]
The vitamin D receptor (VDR), a member of nuclear hormone receptor superfamily, plays a critical role in calcium homeostasis and bone metabolism. It is also involved in cell differentiation and growth, and thrombogenicity.
Tox21 Assay Protocol Summary:
VDR-bla cells were dispensed at 2,000 cells/6 uL/well into black wall/clear-bottom 1536-well plates using a Multidrop Combi (Thermo Fisher Scientific, Waltham, MA) dispenser. After the assay plates were incubated at a 37C and 5% CO2 for 4 h, 23 nL of compounds dissolved in DMSO, positive controls or DMSO only was transferred to the assay plate by a Pintool station (Kalypsys, San Diego, CA). The plates were incubated at 37C and 5% CO2 for 16 h. After 1 uL of LiveBLAzerTM B/G FRET substrate was added using a Bioraptr Flying Reagent Dispenser (FRD) workstation (Beckman Coulter, Indianapolis, IN, USA), the plates were incubated at room temperature for 2 h, and fluorescence intensity was measured by an Envision plate reader (PerkinElmer, Shelton, CT).
For orientation: qHTS replaces the single test concentration by a dilution series.
Regarding `CCOC(=O)NC(O)C(Cl)(Cl)Cl` (stereo not given), the result was inactive. As to `OCCSSCCO`, the outcome was inactive.

In the case of `CN(C)C(=O)Nc1cccc(OC(=O)NC(C)(C)C)c1`, the result was inactive.

As for `CC(C)(c1ccccc1)c1cc(-n2nc3ccccc3n2)c(O)c(C(C)(C)c2ccccc2)c1`, the result was inactive.

For the molecule `CCCCCCCCCCCCN=C(N)N`, the activation is -0.533% [at 2.71 µM] (inactive). Turning to `O=S(=O)(c1ccccc1)c1ccccc1`, the outcome was inactive. With `CC(=O)OC(c1ccccc1)C(Cl)(Cl)Cl` (stereo not given), the outcome was inactive. `FC(F)OC(F)(F)C(F)Cl` (stereo not given): the outcome was inactive. Same read-out and setting: to `COP(=O)(OC)OC(Br)C(Cl)(Cl)Br` (stereo not given) belongs “inactive”.

As for `C[CH2][Hg][S]c1ccccc1C(=O)O`, the result was inactive.

Regarding `CCOc1cccc(C2(N3CCN(c4ccccc4)CC3)CCC(C)CC2)c1` (stereo not given), the result was inactive. Same read-out and setting: to `C1CCNCC1` belongs “inactive”; to `Cc1ccc(N)c(C)c1`, “inactive”.

With `CCCC[P+](CC)(CCCC)CCCC` (tested in a mixture with another compound), the result was inactive. Same read-out and setting: to `C[C@]12CC[C@H]3[C@@H](CCC4=CC(=O)CC[C@@H]43)[C@@H]1CC[C@@H]2OC(=O)CCc1ccccc1` belongs “inactive”. The same measure, in the same setting: to `CN(C)N` belongs “inactive”; to `CCC(C)Cl` (stereo not given), “inactive”.

As to `C#CC(O)(C=CCl)CC` (stereo not given), the outcome was inactive.

As for `CCCCC(CC)CO[N+](=O)[O-]` (stereo not given), the result was inactive. As for `CON(C)C(=O)Nc1ccc(Cl)cc1`, the outcome was inactive. Same read-out and setting: to `CCCCCCCCP(=O)(O)O` belongs “inactive”.

On to `Nc1ccc2c(c1)Cc1ccccc1-2`, for which the result was inactive. The same measure, in the same setting: to `O=C1NC(=O)C(=O)C(=O)N1` belongs “inactive”; to `Cc1ccccc1`, “inactive”; to `COC(=O)Cc1ccccc1`, “inactive”. Turning to `COc1ccccc1N1CCNCC1`, the result was inactive. On the same count and under the same terms, to `c1ccc2sc(SNC3CCCCC3)nc2c1` belongs “inactive”; to `CCOC(C(=O)OCCN(C)C)(c1ccccc1)c1ccccc1`, “inactive”; to `NP(N)(=O)NC(=O)c1ccc(F)cc1`, “inactive”. With `CCC(C)(C)c1ccc(O)c(C(C)(C)CC)c1`, the result was inactive. Same read-out and setting: to `Cc1nnc(-c2ccccc2)c(=O)n1N` belongs “inactive”; to `CCCCC1C(=O)NC(=O)N(C2CCCCC2)C1=O` (stereo not given), “inactive”. Turning to `O=C=NC1CCCCC1`, the result was inactive. The same measure, in the same setting: to `CCCC(C)(COC(N)=O)COC(=O)NC(C)C` (stereo not given) belongs “inactive”; to `C=CCOCC1CO1` (stereo not given), “inactive”. The same measure, in the same setting: to `CCOP(=O)(SC(C)CC)N1CCSC1=O` (stereo not given) belongs “inactive”; to `Cc1ncc(C[n+]2csc(CCO)c2C)c(N)n1`, “inactive”.

In the case of `Nc1c(Br)cc(Br)c2c1C(=O)c1ccccc1C2=O`, the result was inactive.

Consider `CCCCCCCCCCCCN(C)C`, for which the result was inactive.

In the case of `CC(C)OC(=O)Cc1ccccc1`, the result was inactive.
